LYPLA1 inh: LYPLA1 (human) inhibition in PME1 counter-screen. recombinant LYPLA1, FP-Rh probe fluorescence polarization. AID 2174. 320,000 compounds, 0.16% hits. inhibition, % at 5.9 µM;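 active = inhibition above the mean of all tested compounds plus 3 SD, set per campaign, cut at about 14% in these data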;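 note: inhibitors block serine hydrolase probe labeling of LYPLA1 so polarization falls; 0% = enzyme with DMSO and 100% = wells lacking LYPLA1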
pPAFAH FP inh: inhibitors of human plasma PAF acetylhydrolase (pPAFAH). recombinant pPAFAH, FP-rhodamine probe fluorescence polarization. inhibition, % at 3.39 µM. 330,000 compounds, 1.5% hits. AID 463082;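 active = inhibition above the mean inhibition across the screen plus 3 SD, cut at about 25% in these data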;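 note: inhibitors block binding of the rhodamine activity-based probe so polarization drops; 0% = enzyme with DMSO and 100% = wells lacking pPAFAH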
PAFAH1B2 inh: inhibitors of human PAFAH1B2 | recombinant PAFAH1B2, FP-rhodamine activity probe, fluorescence polarization | 340,000 compounds, 1.2% hits | inhibition, % at 3.39 µM | AID 492953 | P68402;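 active = inhibition above the mean of all tested compounds plus 3 SD, cut at about 24% in these data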;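 note: 0% = enzyme with DMSO and 100% = wells lacking PAFAH1B2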
Target sequence (P68402 whole entry, looked up): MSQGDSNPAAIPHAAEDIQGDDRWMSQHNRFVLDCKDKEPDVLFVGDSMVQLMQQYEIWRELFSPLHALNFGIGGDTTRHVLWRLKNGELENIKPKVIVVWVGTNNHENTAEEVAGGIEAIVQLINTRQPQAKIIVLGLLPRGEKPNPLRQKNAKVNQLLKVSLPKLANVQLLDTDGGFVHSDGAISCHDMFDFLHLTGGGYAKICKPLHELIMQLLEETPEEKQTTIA
PAFAH1B3 FP inh: inhibitors of human PAFAH1B3; Q15102; recombinant PAFAH1B3, FP-rhodamine probe, fluorescence polarization; inhibition, % at 3.39 µM; 340,000 compounds, 0.28% hits; AID 492972;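 active = inhibition above the screen-wide average of all tested compounds plus 3 SD, cut at about 25% in these data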;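 note: 0% = enzyme with DMSO only and 100% = wells lacking PAFAH1B3 protein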
Target sequence (Q15102 whole entry, looked up): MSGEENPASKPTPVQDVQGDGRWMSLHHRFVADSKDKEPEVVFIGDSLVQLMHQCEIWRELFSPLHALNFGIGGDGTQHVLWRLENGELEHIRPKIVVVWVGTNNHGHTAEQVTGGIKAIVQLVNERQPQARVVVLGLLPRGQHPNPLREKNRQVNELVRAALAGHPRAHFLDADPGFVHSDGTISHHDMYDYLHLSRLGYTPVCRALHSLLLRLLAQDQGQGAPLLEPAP
LYPLA2 counter: LYPLA2 (human) inhibition in PME1 counter-screen; inhibition, % at 5.9 µM; 320,000 compounds, 0.38% hits; recombinant LYPLA2, FP-Rh probe fluorescence polarization; O95372;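 active = inhibition above the screen-wide mean plus 3 SD, limit set per campaign, cut at about 26% in these data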;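 note: 0% = LYPLA2 with DMSO and 100% = wells lacking LYPLA2 enzyme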
PAFAH2 inh: PAFAH2 (human) inhibition | Q99487 | recombinant PAFAH2, FP-rhodamine activity probe, fluorescence polarization | inhibition, % at 3.39 µM | AID 492956 | 340,000 compounds, 0.99% hits;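 active = inhibition above the mean over all tested compounds plus 3 SD, cut at about 30% in these data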;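 note: inhibitors block probe labeling of enzyme so polarization drops; 0% = enzyme with DMSO and 100% = wells lacking PAFAH2 protein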
An asterisk follows results filed as active; nt = no result given. Compounds with a hit are over-represented: about 2.9% of the library has one in this group of screens.

SMILES	LYPLA1 inh	pPAFAH FP inh	PAFAH1B2 inh	PAFAH1B3 FP inh	LYPLA2 counter	PAFAH2 inh
COc1ccc(/C=N/NC(=O)C(=O)/C=C2\NC3(CCCC3)Cc3ccccc32)cc1	-14	1	-5	0	-16	-14
CC(C)=CCC/C(C)=C/CNC(=O)C[C@H]1C[C@H](C(=O)N2CCOCC2)[C@@]2(C)c3[nH]c4cc(-c5ccco5)ccc4c3CCN2C1=O	nt	25*	3	1	nt	5
COc1ccc(Nc2nc(Nc3ccc(OC)cc3)nc(SC3=NCCS3)n2)cc1	-17	34*	1	7	-8	6
CC1(C)CCC[C@]2(C)[C@H]3CC(=O)O[C@]3(C)CC[C@@H]12	3	-4	11	5	-2	7
CCN(CC)S(=O)(=O)c1cccc(NC(=O)COC(=O)c2n[nH]c(=O)c3ccccc23)c1	1	-4	5	4	-1	6
N#CC1=C(N)Oc2cc(N)ccc2C1c1ccsc1 (stereo unspecified)	1	15	1	7	-4	2
O=C(O)CN1C(=O)C(=O)N(Cc2ccc(Cl)cc2Cl)C1=O	-2	6	25*	5	-1	-3
CCOc1ccc(NC(=O)CN(C)C(=O)CN2C(=O)NC3(CCCC3)C2=O)cc1OCC	2	26*	-1	11	7	2
COc1cc2c3c(c1OC)C1(C=CC(=O)C=C1)CC3N(C(C)=O)CC2 (stereo unspecified)	0	6	-2	-6	9	1
N#C/C(=C(/O)CCl)c1nc(-c2ccccc2)cs1	1	23	-1	-4	-1	19
O=S1(=O)CCOC[C@H](c2ccccc2)N1Cc1cccc(Cl)c1	2	6	29*	-1	4	4
Cc1ccc(SCCNC(=O)c2ccccc2F)cc1	-2	5	25*	0	0	-6
COC/C=C/C1=CC2=CC(=O)C(C)(OC(=O)c3ccco3)C(=O)C2=CO1 (stereo unspecified)	10	53*	nt	nt	-3	nt
CCCCN1C(=O)C(=O)N(CC(=O)Nc2sc(C)c(CC)c2C(=O)OCC)C1=O	0	4	1	8	5	0
COc1cc(Cl)c(C)cc1NC(=O)CSCC#N	-4	-7	1	3	4	-3
CCCc1cc(=O)oc2cc(C)cc(OCC(=O)NC(Cc3ccc(Cl)cc3)C(=O)O)c12 (stereo unspecified)	-2	6	27*	3	-3	-7
O=C(Cn1cc(C(F)(F)F)ccc1=O)NCCc1ccc(Cl)cc1Cl	1	-6	-1	-4	-3	4
COc1ccc2oc(=O)c(/C(C)=N/Nc3nc(-c4cc(C)ccc4C)cs3)cc2c1	-5	5	3	-1	-2	2
CCN(CC)Cc1c(O)ccc2c(=O)c(-c3ccc(Cl)cc3)coc12	2	1	0	-3	-1	-3
CCOc1cccc(=O)c2c(C)n(CC(=O)c3ccccc3)c(C)c12	-4	24	0	-2	3	-6
c1csc(CNCCCN2CCOCC2)c1	3	2	-1	-6	4	3
O=C(NCc1ccc2c(c1)OCO2)c1ccc(CS(=O)Cc2ccc(Cl)cc2)o1 (stereo unspecified)	-1	11	13	-5	0	3
CN(CC(=O)NCc1ccncc1)S(=O)(=O)c1cc(Cl)ccc1Cl	-2	4	-1	6	1	-11
CCCC[C@H]1COCCS(=O)(=O)N1Cc1cccc(F)c1	0	0	3	4	4	-2
O=C(NNC(=O)c1ccccc1F)c1cccc(-n2cccc2)c1	-2	26*	2	0	-4	13
SMILES	LYPLA1 inh	pPAFAH FP inh	PAFAH1B2 inh	PAFAH1B3 FP inh	LYPLA2 counter	PAFAH2 inh
Cc1ccc(NC(=S)NC(=O)/C=C/c2ccco2)c(O)c1	-9	30*	3	5	-10	5
CCOc1ccc(N(CC(=O)NCCSCc2ccccc2)S(=O)(=O)c2ccccc2)cc1	-6	28*	3	-3	-2	1
CCOc1ccc2oc(C(=O)OCC(=O)NC3CCCCC3)c(C)c2c1	0	26*	-4	-2	1	61*
CCCCC(=O)Nc1nc2c(OC)ccc(OC)c2s1	2	9	7	-4	3	0
O=[N+]([O-])c1cc(-c2cnc3ccccc3n2)ccc1Oc1ccc(Br)cc1	-1	5	54*	2	10	-7
O=C(Oc1ccc(-c2ccccc2)cc1)c1ccco1	nt	nt	32*	9	nt	6
CCOc1ccc2[nH]c3c(c2c1)CNCC3	2	4	2	3	-1	0
Cc1c(NC(=O)C(C)OC(=O)c2sc3ccccc3c2Cl)c(=O)n(-c2ccccc2)n1C (stereo unspecified)	0	3	1	6	-2	9
O=C(Nc1c(C(=O)O)[nH]c2ccccc12)NC1CCCCC1	2	11	27*	-3	1	45*
COc1ccc(/C=N/NC(=O)c2cc(C34CC5CC(CC(C5)C3)C4)[nH]n2)cc1O	-12	13	29*	-1	-13	6
Cc1[nH]c2ccccc2c1/C=N/NC(=O)c1cc(-c2ccccc2)n[nH]1	-13	25*	nt	nt	-13	nt
CC(C)C(=O)NC(c1ccccc1)c1cc([N+](=O)[O-])c2cccnc2c1O (stereo unspecified)	-5	34*	0	-4	-4	9
CC(C)(C)c1ccc(CNC(=O)C2CCCN2C(=O)Nc2ccccc2)cc1 (stereo unspecified)	-1	-2	25*	-1	-3	3
O=C(O)c1cc(N/N=C/c2ccc(-c3ccc(F)cc3)o2)ccc1Cl	2	31*	5	5	-2	0
CCOC(=O)c1c(NC(=O)CSc2nnc(C)s2)sc2c1CCC(CC)C2 (stereo unspecified)	-3	26*	-1	-17	-3	-11
COC(=O)c1ccc(C2/C(=C(/O)c3ccc(OC(C)C)cc3)C(=O)C(=O)N2c2cc(C)on2)cc1 (stereo unspecified)	0	3	2	1	1	4
CCCC[C@H]1COCCS(=O)(=O)N1Cc1ccc(C)cc1	3	4	13	7	-2	1
C/C(=N\OC(=O)c1ccc(F)cc1)c1nccs1	-1	4	4	10	2	33*
CC(C)C(=O)NN(C(=O)c1ccccc1)c1ccccc1	-2	-1	0	2	9	2
COc1ccc(CCNC(=O)c2nnc(Cc3ccc(Cl)cc3)o2)cc1OC	2	28*	-8	8	4	-6
CC1CCc2c(sc3nc(CN4CCOCC4)nc(NS(=O)(=O)c4cccc([N+](=O)[O-])c4)c23)C1 (stereo unspecified)	1	25*	0	6	4	6
Clc1ccc(CNc2nc(CN3CCOCC3)nc3scc(-c4ccccc4)c23)cc1	-1	33*	7	9	-3	-1
CCN1CCN(S(=O)(=O)c2ccc(Cl)c(C(=O)NC3CCC(C)CC3)c2)CC1 (stereo unspecified)	-1	5	18	12	6	-6
